# Reference: publication PMC11006913
# Molecular target: PITX2 (Homo sapiens, UniProt Q99697 72-157)
# Experiment: PBM; 200 nM protein, PBS
# Details: dsDNA, one strand shown
row,Sequence,binding signal
1,CTATCGCC,"8.13 upbm affinity estimate (log intensity, higher = more binding, comparable within an allelic series)"
2,ACAGATCT,"9.05 upbm affinity estimate (log intensity, higher = more binding, comparable within an allelic series)"
3,CCTGCTTA,"10.3 upbm affinity estimate (log intensity, higher = more binding, comparable within an allelic series)"
4,AAGATAAT,"10.6 upbm affinity estimate (log intensity, higher = more binding, comparable within an allelic series)"
5,ACGTTCTG,"8.19 upbm affinity estimate (log intensity, higher = more binding, comparable within an allelic series)"
6,CAGTTTCA,"7.95 upbm affinity estimate (log intensity, higher = more binding, comparable within an allelic series)"
7,ATTATCAC,"10.2 upbm affinity estimate (log intensity, higher = more binding, comparable within an allelic series)"
8,ACTGTCAG,"7.86 upbm affinity estimate (log intensity, higher = more binding, comparable within an allelic series)"
9,GAACACGA,"8.02 upbm affinity estimate (log intensity, higher = more binding, comparable within an allelic series)"
10,AATTCCAC,"9.99 upbm affinity estimate (log intensity, higher = more binding, comparable within an allelic series)"
11,CCGTACCC,"7.91 upbm affinity estimate (log intensity, higher = more binding, comparable within an allelic series)"
12,GCGCTGCA,"8.03 upbm affinity estimate (log intensity, higher = more binding, comparable within an allelic series)"
13,AGATTTAT,"11 upbm affinity estimate (log intensity, higher = more binding, comparable within an allelic series)"
14,ACCACCGT,"8.12 upbm affinity estimate (log intensity, higher = more binding, comparable within an allelic series)"
15,ATTACAGA,"9.82 upbm affinity estimate (log intensity, higher = more binding, comparable within an allelic series)"
16,GGAGAGAC,"8.03 upbm affinity estimate (log intensity, higher = more binding, comparable within an allelic series)"
17,CGCCTGTC,"8.14 upbm affinity estimate (log intensity, higher = more binding, comparable within an allelic series)"
18,CTGAGATA,"9.22 upbm affinity estimate (log intensity, higher = more binding, comparable within an allelic series)"
19,AACGAGGC,"7.79 upbm affinity estimate (log intensity, higher = more binding, comparable within an allelic series)"
20,ACTAAGCC,"12.4 upbm affinity estimate (log intensity, higher = more binding, comparable within an allelic series)"

row,Sequence,binding signal
1,AGGGCTTA,"12.3 upbm affinity estimate (log intensity, higher = more binding, comparable within an allelic series)"
2,GCATGCAC,"7.85 upbm affinity estimate (log intensity, higher = more binding, comparable within an allelic series)"
3,CGGAATCC,"10.1 upbm affinity estimate (log intensity, higher = more binding, comparable within an allelic series)"
4,AGATCCGG,"9.62 upbm affinity estimate (log intensity, higher = more binding, comparable within an allelic series)"
5,GGATCCTA,"9.17 upbm affinity estimate (log intensity, higher = more binding, comparable within an allelic series)"
6,GCGTACCC,"8.02 upbm affinity estimate (log intensity, higher = more binding, comparable within an allelic series)"
7,GCTCCACC,"7.66 upbm affinity estimate (log intensity, higher = more binding, comparable within an allelic series)"
8,TATGATCA,"9.32 upbm affinity estimate (log intensity, higher = more binding, comparable within an allelic series)"
9,GAGTGCGC,"7.98 upbm affinity estimate (log intensity, higher = more binding, comparable within an allelic series)"
10,CGCCAGCA,"8 upbm affinity estimate (log intensity, higher = more binding, comparable within an allelic series)"
11,AGTGCCTC,"7.74 upbm affinity estimate (log intensity, higher = more binding, comparable within an allelic series)"
12,AGCGATGC,"7.81 upbm affinity estimate (log intensity, higher = more binding, comparable within an allelic series)"
13,ATATAAAG,"9.37 upbm affinity estimate (log intensity, higher = more binding, comparable within an allelic series)"
14,TCTTGGCA,"7.96 upbm affinity estimate (log intensity, higher = more binding, comparable within an allelic series)"
15,CTCCCCGA,"8.1 upbm affinity estimate (log intensity, higher = more binding, comparable within an allelic series)"
16,GCTTAGAA,"10.2 upbm affinity estimate (log intensity, higher = more binding, comparable within an allelic series)"
17,CAACGGGC,"7.95 upbm affinity estimate (log intensity, higher = more binding, comparable within an allelic series)"
18,AGAGCTCA,"9.42 upbm affinity estimate (log intensity, higher = more binding, comparable within an allelic series)"
19,GAATATTA,"9.35 upbm affinity estimate (log intensity, higher = more binding, comparable within an allelic series)"
20,ATGAGCCC,"9.64 upbm affinity estimate (log intensity, higher = more binding, comparable within an allelic series)"
